Laboratory results: PubChem BioAssay (NCATS)
Records with an inconclusive call do not appear. Where a call stands in place of a potency, no number is given. The source made the active and inactive calls. The call rests on the fitted dose curve.

What was measured:
[1] = Cytotoxicity counterscreen for inhibitors of SARS-CoV-2 cell entry (AID 1645845); conditions: outcome: dose series up to 57.1 µM unless noted; further: nearly all actives have a fitted effect of over 50% in size
How it was run: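 Expi293F/hACE2 cells seeded overnight; cpd pin-transferred in DMSO, 1 h preincubation, + media, 48 h 37 C 5% CO2; ATPLite 1step luminescence; normalized to cells and no cells.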

[2] = Primary qHTS to identify inhibitors of SARS-CoV-2 cell entry (AID 1645846); conditions: SARS-CoV-2 pseudovirus cell entry assay, luminescence; activity change, negative = inhibition: at 57.1 µM (top of the series) unless noted; further: nearly all actives have a fitted effect of over 45% in size
How it was run: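 Using luciferase-reporting pseudoviruses carrying Wuhan-Hu-1 spike, the screen tracks entry into stably ACE2-expressing cells over 48 hr. Activity is expressed relative to spike particles versus particles lacking any fusion protein.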
Potency means the concentration at half of the fitted maximal effect.

SMILES	Potency [1]	activity change, negative = inhibition [2]	Potency [2]
CC(C)(O)C1CCC(Nc2ccc3ncc(-c4cccc(C(F)(F)F)c4)n3n2)CC1 (stereo not given)	inactive	-18.1%	
NCC(=O)Nc1cncc(-c2nn3c(=O)cc(N4CCNCC4)nc3s2)c1	inactive	-55.5%	
Cc1cc(Oc2ccc3nc(COc4ccc(CC5SC(=O)NC5=O)cc4)n(C)c3c2)cc(C)c1N (stereo not given)	inactive	2.59%	
CC(C)NC(=O)C1CCC(n2c(NC(=O)c3ccc(F)cc3)nc3ccc(CN4CCC(C(C)(C)O)CC4)cc32)CC1 (stereo not given)	inactive	-10.3% [at 27.1 µM]	
C[C@H]1Oc2cc(cnc2N)-c2c(nn(C)c2C#N)CN(C)C(=O)c2ccc(F)cc21	inactive	-7.26%	
C[C@H]1O[C@H](O[C@H]2[C@H](O)[C@@H](O)[C@@H](O[C@H]3[C@H](O)[C@@H](O)C(O)O[C@@H]3CO)O[C@@H]2CO)[C@H](O)[C@@H](O)[C@@H]1N[C@H]1C=C(CO)[C@@H](O)[C@H](O)[C@H]1O (stereo not given in full)	inactive	-16.5%	
CCCCOC(=O)NS(=O)(=O)c1sc(CC(C)C)cc1-c1ccc(Cn2ccnc2)cc1	inactive		inactive
Nc1ncnc2c1ncn2[C@@H]1O[C@H](CO)C[C@H]1O	inactive	-13%	
Cc1c(F)ccc(C(=O)Nc2cc([N+](=O)[O-])ccc2N2CCN(C)CC2)c1Cl	inactive	-18.7%	
CCC(=O)N1CCOc2c(cc(-c3cc(OC)cc(OC)c3)cc2C(=O)N[C@H]2CCCN(C)C2)C1	inactive	-26.1%	
O=C(Nc1nccs1)C(c1cc(F)ccc1O)N1Cc2ccccc2C1=O (stereo not given)	inactive	-14.9%	
N#Cc1ccc(Cn2cncc2CN2CCN(c3cccc(Cl)c3)C(=O)C2)cc1	inactive		inactive
CCc1c(-c2ccccc2C)nc2c(C#N)c[nH]n2c1=O	inactive	-14.3%	
O=C(CCCc1ccc2cccnc2n1)NCc1cc(-c2ccc(F)c(C(F)(F)F)c2)no1	inactive	-12.5%	
CCC(=O)O[C@]1(C(=O)CO)CC[C@H]2[C@@H]3CCC4=CC(=O)CC[C@]4(C)[C@H]3CC[C@@]21C	inactive		inactive
c1cn2cc(-c3ccc4cn[nH]c4c3)nc(Nc3ccc(N4CCOCC4)cc3)c2n1	2.82 µM (active)	-27%	
Cc1noc(-c2ccc(-c3ccc(C4(C(=O)O)CC4)cc3)cc2)c1NC(=O)O[C@H](C)c1ccccc1	inactive		35.5 µM (active)
COc1ccccc1C(=O)Nc1cc2c(cc1N1CCNC[C@H]1C)n(C)c(=O)n2C	inactive	-55.2%	
O=C(O)CNC(=O)c1ncc(-c2cccc(Cl)c2)cc1O	inactive		inactive
O=C(N[C@H]1CCC[C@H](CO)C1)C1CCN(c2nc3cc(Cl)c(-c4ccc(Cl)cc4)cc3o2)CC1	inactive	-9.89%	
CCS(=O)(=O)N1CCC(C(C)n2c(C)c(C(=O)NCc3c(OC)cc(C)[nH]c3=O)c3ccccc32)CC1 (stereo not given)	inactive	-8.61%	
CC1(C)SCCN(S(=O)(=O)c2ccc(OCC#CCO)cc2)[C@H]1C(=O)NO	inactive	-8.73%	
CCn1c(=O)c(-c2ccc(Cl)cc2Cl)cc2cnc(Nc3ccc(N4CCNCC4)c(F)c3)nc21	inactive		inactive
C[C@H](CCC(=O)O)[C@H]1CC[C@H]2[C@@H]3[C@H](O)C[C@@H]4C[C@H](O)CC[C@]4(C)[C@H]3CC[C@]12C	inactive	-12.9%	
OCc1ccccc1O[C@@H]1O[C@H](CO)[C@@H](O)[C@H](O)[C@H]1O	inactive	-12.3%	
CCOC(=O)c1ccnc(CNCC(=O)N(CC)CCN(C)C)c1	inactive	-19.4%	
CC(C)C(=O)OCC(=O)[C@@]12O[C@H](C3CCCCC3)O[C@@H]1C[C@H]1[C@@H]3CCC4=CC(=O)C=C[C@]4(C)[C@H]3[C@@H](O)C[C@@]12C	inactive	-13.1%	
C[C@@H]1C(=O)OC2[C@H](O)[C@]34[C@H]5C[C@@H](C(C)(C)C)[C@]36[C@@H](OC(=O)[C@@H]6O)O[C@@]4(C(=O)O5)[C@]21O (stereo not given in full)	inactive	-20.5%	
COc1ccc(C(=O)N2CCN(C(=O)/C=C/c3ccc(Br)cc3)CC2)cc1	inactive	-2.12%	
COc1cc(C)[nH]c(=O)c1CN1CCc2c(Cl)cc([C@H](OC)C3COC3)c(Cl)c2C1=O	inactive		inactive
